This passage reports z-score, cell count and outcome results from PubChem BioAssay AID1645838 (ICCB-Longwood Screening Facility, Harvard Medical School, 2021).

A short description of this assay: modulators of mitochondrial supercomplex assembly, cell-based, luminescence, Hoechst nuclei count (AID 1645838).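 As to all read-outs here: control cybrid cells.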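 As to z-score: higher means more mitochondrial supercomplex formation.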 As to conditions: Cells, luminescence/Hoechst cell count ratio, supercomplex reporter; for z-score: stronger effect = higher value; for cell count: measured here: cell number, Hoechst nuclei count.
Setting [1] is: library stock concentration (final well concentration not given) 80 uM.
[2] abbreviates: library stock concentration (final well concentration not given) 400 uM.
[3] abbreviates: library stock concentration (final well concentration not given) 2 mM.
[4] abbreviates: library stock concentration (final well concentration not given) 10 mM.
The mark [5] stands for this setting: library stock concentration (final well concentration not given) 46 uM.
[6] abbreviates: library stock concentration (final well concentration not given) 278 uM.
The mark [7] stands for this setting: library stock concentration (final well concentration not given) 1.67 mM.

In all, about 2,000 compounds went through this assay and about 100 (5%) were called active. Rule as the data show it: active = z-score above about 2; inactive = the rest. The sample as a whole holds a higher share of actives than the screen did.

Consider `CCCCCC(=O)CC[C@H]1C(=O)C=C[C@@H]1C/C=C\CCCC(=O)O`, for which the z-score was 1.09 (inactive) and the cell count is 5090.

Turning to `CC(C)(C)OC(=O)N1CCC(OC2CCNCC2)CC1`, the z-score was 0.0198 (inactive) under setting [1], 0.196 (inactive) under setting [2], 0.447 (inactive) under setting [3] and 0.428 (inactive) under setting [4]. Besides, the cell count reads like this: under setting [1], 4690; under setting [2], 4710; under setting [3], 4640; under setting [4], 4420.

On to `Cc1cc(CS(=O)(=O)c2ccccc2)cc(OCc2ccc(CN3CCCC3CO)cc2)c1` (configuration not stated), for which the z-score was -0.0615 (inactive) under setting [5], -0.164 (inactive) under setting [6], -0.0708 (inactive) under setting [7] and -0.221 (inactive) under setting [4]. Moreover, the cell count reads like this: under setting [5], 5870; under setting [6], 5750; under setting [7], 5420; under setting [4], 5130.

Consider `CCCCCCCCCCCCC/C=C/[C@@H](O)[C@H](CO)NC(=O)CCCCC`, for which the z-score is -0.258 (inactive) and the cell count worked out at 5330.

For `CCOC(=O)NCCCC(=O)NCCc1ccccc1`, the z-score under setting [5] is -0.07 (inactive), the z-score under setting [6] is -0.00876 (inactive), the z-score under setting [7] was -0.143 (inactive) and the z-score under setting [4] is -0.14 (inactive). In addition, the cell count by setting is: under setting [5], 5970; under setting [6], 5710; under setting [7], 5220; under setting [4], 5550.

With `CN(C)c1ccc(C(=O)NCCCCCC(=O)NO)cc1`, the z-score is 0.156 (inactive) and the cell count was 5320.

In the case of `Cc1ccc(NC(=O)CCCCCC(=O)Nc2ccccc2N)cc1`, the z-score was 1.29 (inactive) and the cell count came out at 4790.

For `CN(C)c1ccc(C(=O)NCCCCCCC(=O)NO)cc1`, the z-score was 6.25 (active) and the cell count came out at 3650.

Regarding `CC(/C=C/C(=O)NO)=C\[C@@H](C)C(=O)c1ccc(N(C)C)cc1`, the outcome is “inactive; censored for cell count”.

As for `Cc1ccc(C(=O)NCCCCCC(=O)Nc2ccccc2N)cc1`, the z-score is, setting by setting: under setting [1], 0.128 (inactive); under setting [2], 0.271 (inactive); under setting [3], 0.708 (inactive); under setting [4], 4.86 (active). Also, the cell count under setting [1] is 5180, the cell count under setting [2] came to 5260, the cell count under setting [3] came to 4840 and the cell count under setting [4] was determined as 3070.

Turning to `CCCCC[C@H](O)/C=C/[C@@H]1[C@@H](CCCCCCC(=O)O)[C@H](O)C[C@@H]1O`, the z-score was -0.12 (inactive) and the cell count amounted to 5440.

Turning to `CC(C)CC[C@@H](O)[C@@H](C)C1CCC2C3CC=C4C[C@@H](O)CC[C@]4(C)C3CC[C@@]21C` (some centres not stated), the z-score is -0.379 (inactive) and the cell count stood at 5080.

With `COC(=O)CCC[C@H](O)[C@H](O)CO`, the z-score is -0.313 (inactive) and the cell count was found to be 5480.

In the case of `CCCCCC/C=C\CCCC(=O)CC(=O)N[C@H]1CCOC1=O`, the z-score was 0.196 (inactive) and the cell count was found to be 5220.

As for `CCCCC(C)(C)[C@H](O)/C=C/[C@H]1[C@H](O)CC(=O)[C@@H]1CCCCCCC(=O)O`, the z-score is -0.22 (inactive) and the cell count was determined as 5310.

Regarding `O=C(O)c1cc(C(F)(F)F)ccc1N1CCC(OCc2ccccn2)C1` (configuration not stated), the z-score is -0.188 (inactive) under setting [1], -0.142 (inactive) under setting [2], -0.236 (inactive) under setting [3] and -0.254 (inactive) under setting [4]. Also, the cell count by setting is: under setting [1], 6080; under setting [2], 6070; under setting [3], 6240; under setting [4], 5970.

Turning to `CCCCC[C@H](O)/C=C/[C@H]1CCC(=O)[C@@H]1C/C=C\CCCC(=O)O`, the z-score is 0.602 (inactive) and the cell count turned out to be 5430.

With `CCC(NC(=O)c1c(C)c(-c2ccccc2)nc2ccccc12)c1ccccc1` (configuration not stated), the z-score was -0.542 (inactive) under setting [1], -0.315 (inactive) under setting [2], -0.402 (inactive) under setting [3] and -0.409 (inactive) under setting [4]. In addition, the cell count by setting is: under setting [1], 7010; under setting [2], 6770; under setting [3], 6520; under setting [4], 5870.

Regarding `Cc1c(Cc2ccc3ccccc3n2)c2cc(F)ccc2n1CC(=O)O`, the z-score reads like this: under setting [1], -0.574 (inactive); under setting [2], -0.436 (inactive); under setting [3], -0.171 (inactive); under setting [4], -0.183 (inactive). The cell count by setting is: under setting [1], 6030; under setting [2], 6070; under setting [3], 6110; under setting [4], 5700.

Take `Cc1c(-c2ccc(-c3ccccc3F)cc2)nc2ccc(F)cc2c1C(=O)O`: the outcome (library stock 10 mM) was “inactive; censored for cell count”. In addition, the z-score runs as follows: under setting [1], -0.011 (inactive); under setting [2], 9.53 (active); under setting [3], 9.71 (active). In addition, the cell count under setting [1] amounted to 5350, the cell count under setting [2] stood at 2330 and the cell count under setting [3] was 1790.

In the case of `O=C(O)CCC/C=C/C[C@@H]1[C@@H](CC[C@@H](O)CCc2ccccc2)[C@H](O)C[C@@H]1O`, the z-score was -0.13 (inactive) and the cell count was 5360.

Consider `O=C(CCCCCCC(=O)Nc1ccccc1)NO`, for which the z-score was 0.328 (inactive) and the cell count amounted to 5300. The outcome (library stock 10 mM) is “inactive; censored for cell count”. Besides, under setting [1], the z-score was 0.428 (inactive) and the cell count stood at 5490. Under setting [2], the z-score was 2.1 (active) and the cell count was determined as 4770. Further, under setting [3], the z-score is 10.2 (active) and the cell count is 3220.

Take `CC(C)(C)C(=O)Nc1ccccc1`: the z-score is -0.189 (inactive) and the cell count stood at 5010.

Take `Nc1ccccc1NC(=O)CCCCCCC(=O)Nc1ccccc1`: the z-score is 0.265 (inactive) and the cell count was determined as 5570.

For the compound `CCCCCCCCCCCCCCCCSC[C@H](COP(=O)([O-])OCC[N+](C)(C)C)NC(=O)CCCCCCCCCCCCCCC`, the z-score is -0.387 (inactive) and the cell count worked out at 5820.

With `C#CCC(Cc1cnc2nc(N)nc(N)c2n1)c1ccc(C(=O)NC(CCC(=O)O)C(=O)O)cc1` (configuration not stated), the outcome runs as follows: (library stock 278 µM) “inactive; censored for cell count”; (library stock 1.67 mM) “inactive; censored for cell count”; (library stock 10 mM) “inactive; censored for cell count”. In addition, the z-score under setting [5] is 1.41 (inactive). In addition, the cell count under setting [5] came to 2070.

Regarding `CCCCCCCCCCCCCCC(=O)N[C@H]1CCOC1=O`, the outcome was “inactive; censored for cell count”.

On to `CSCCC(NC(=O)C(CC(C)C)NC(=O)CNC(=O)C(NC(=O)C(Cc1ccccc1)NC(=O)C(CO)NC(=O)C(CC(=O)O)NC(=O)[C@H](NC(=O)C(CCCCN)NC(=O)C(N)Cc1cnc[nH]1)C(C)O)C(C)C)C(N)=O` (some centres not stated), for which the z-score reads like this: under setting [1], -0.214 (inactive); under setting [2], -0.449 (inactive); under setting [3], -0.151 (inactive); under setting [4], -0.389 (inactive). For the same compound, the cell count reads like this: under setting [1], 6630; under setting [2], 6610; under setting [3], 6500; under setting [4], 6040.
